In the library only some 3.4% were active in any assay of this set; here they are far more common.
PK Bst: modulators of Bacillus stearothermophilus pyruvate kinase | purified pyruvate kinase, luminescence ATP production; ribose 5-phosphate activator present at AC10 | Potency, µM | hit rate 1.2% among 51,000 | AID 361; in the data active = potency below about 11 µM; inconclusive = mostly about 12 µM to 25 µM;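 the screen sought inhibitors and activators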;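 also: scaled between full activation by ribose 5 phosphate and full inhibition by luteolin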
FLuc inh: blocks Photinus pyralis firefly luciferase activity; P08659; purified firefly luciferase, luminescence, 8 min; Potency, µM (titrated, usually from 57.1 µM), for inactives: top-dose activity change, negative = inhibition, most hits filed as inhibitors; hit rate 2.2% among 72,000; AID 411; active = well fitted inhibition curve with a large enough effect; inconclusive = small, poorly fitted or top-dose-only effect; also: % is scaled to controls: 0 for no effect and ±100 for the full control effect; nearly all actives have a fitted effect of over 40% in size
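Luminescence read-out after 8 min at room temperature; enzyme reaction used luciferin plus 10 uM ATP (linear range) in imidazole buffer pH 7.2 with KCl, MgCl2, Tween 20 and BSA. Each sample was run as a titration.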
GBA activity: alters purified human glucocerebrosidase activity; AID 360; Potency, µM; P04062; purified enzyme, resorufin glucoside fluorescence (screen aimed at inhibitors), 20 min; hit rate 1.1% among 48,000; in the data active = potency below about 15 µM; inconclusive = mostly about 16 µM to 33 µM;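 also: the screen sought inhibitors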
Target sequence (P04062 whole entry, looked up): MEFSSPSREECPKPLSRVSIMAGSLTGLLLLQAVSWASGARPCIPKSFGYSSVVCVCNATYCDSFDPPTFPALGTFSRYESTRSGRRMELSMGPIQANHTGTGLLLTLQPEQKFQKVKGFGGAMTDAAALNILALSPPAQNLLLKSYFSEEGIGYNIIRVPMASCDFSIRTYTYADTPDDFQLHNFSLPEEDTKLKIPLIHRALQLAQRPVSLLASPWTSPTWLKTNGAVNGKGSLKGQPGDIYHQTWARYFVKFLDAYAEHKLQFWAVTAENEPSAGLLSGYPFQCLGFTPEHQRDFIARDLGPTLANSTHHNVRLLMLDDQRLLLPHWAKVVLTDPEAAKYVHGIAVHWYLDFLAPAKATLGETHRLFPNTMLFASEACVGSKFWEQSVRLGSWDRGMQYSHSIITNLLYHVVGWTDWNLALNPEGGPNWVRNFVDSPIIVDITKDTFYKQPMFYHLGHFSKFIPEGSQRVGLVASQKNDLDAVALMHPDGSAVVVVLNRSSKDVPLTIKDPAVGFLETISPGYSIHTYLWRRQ
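Normal human glucocerebrosidase (0.2 nM final) was assayed with resorufin β-D-glucopyranoside (30 uM final) in 50mM citric acid/KH2PO4, 10mM sodium taurocholate, 0.01% tween-20, pH 5.9. Compounds were titrated; fluorescence (Ex 548, Em 600) read after 20 min at RT.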
An asterisk follows results filed as active; i = inactive; ? = inconclusive; · = no result shown; [ ] = remark or other dose. Potency is read from the fitted curve at half-maximal effect.

SMILES | PK Bst | FLuc inh | GBA activity
Cc1ccc(-c2nc(-c3ccccn3)no2)cc1Cl | 0.54* | 0.4µM* | >77
Oc1ccc(-c2[nH]ncc2-c2ccc(Cl)cc2)c(O)c1 | >57 | 2% | ·
CO[C@H]1COC(=O)[C@@H](Cc2ccccc2)NC(=O)[C@@H](C)COC(=O)C/C=C\[C@@H]1C | · | -2%[11.4 µM] | ·
CCCSc1nnc2n(C)c(=O)c3c4c(sc3n12)CCC4 | 4.7* | -1%[25.5 µM] | ·
Cc1c(C(=O)OC(C)CCN(C)C)oc2ccccc12 (stereo not drawn) | >57 | -2% | >77
O=C(Nc1cccnc1)c1cccnc1 | >26 | 0%[25.5 µM] | ·
c1csc(CNc2ncncc2-c2ccc3c(c2)OCO3)c1 | · | 0%[2.29 µM] | ·
Cc1cccc(NC(=O)c2cnc3ccccn3c2=O)c1 | · | 0% | ·
O=S(=O)(O)[C@@H](c1ccccc1)[C@@H](O)c1ccccc1 | · | 1%[11.4 µM] | ·
Cn1c(=O)c(-c2cc(F)cc(F)c2)nc2cnc(N3CCNCC3)nc21 | · | 1%[11.4 µM] | ·
O=C1CCC(=O)N1c1ccccc1-c1ccccc1 | · | 2% | ·
CN(C)c1ccc(C(=C2C=CC(=[N+](C)C)C=C2)c2c(O)c(S(=O)(=O)O)cc3cc(S(=O)(=O)O)ccc23)cc1 | · | 3.2µM* | ·
O=C1CC(c2ccco2)Sc2nc3ccccc3n21 (stereo not drawn) | · | -17% | ·
Cc1ncc(CSc2ccccc2N)c(CO)c1O | · | 4%[11.4 µM] | ·
COc1ccc(C(=O)Nc2nnc(C(F)(F)F)s2)cc1 | · | -8% | 3.3*
CCN(CC)S(=O)(=O)c1cccc(C(=O)Nc2ccc(Cl)cn2)c1 | >57 | · | ·
Cc1cc(C)n(-c2ccc(C(=O)NCc3ccc4c(c3)OCO4)cc2)n1 | >57 | -30% | >77
O=C(Nc1ccc2c(c1)ncn2-c1ccccc1)c1ccco1 | 10* | 13µM* | >77
O=C(Nc1nc(-c2ccc(S(=O)(=O)N3CCCCCC3)cc2)cs1)c1cccs1 | >57 | 3% | 14*
Cc1ccc(C(=O)Cn2nnc(-c3ccccc3-n3cnnn3)n2)cc1 | 4.7* | 0% | >77
CC(=O)c1sc(Nc2nc3ccc(F)cc3s2)nc1C | ? | 16µM* | >77
CC(C)=CC(=O)Nc1ccc(Br)cc1 | · | 20µM* | >77
Cc1ccc(-c2csc3nc(=O)c(C)nn23)cc1 | >57 | 3% | >77
CCCCOc1ccc(OCCCC)c2c1NC1(N2)C(=O)N(C(C)=O)c2ccccc21 | >57 | 4% | 6.1*
O=C1CC(c2ccc3c(c2)OCO3)Sc2nc3ccccc3n21 (stereo not drawn) | 4.5* | 4µM* | >77
SMILES | PK Bst | FLuc inh | GBA activity
N[C@@H](C(=O)O)[C@@H]1C[C@H]1C(=O)O | · | 2% | ·
CCCC(=O)Nc1ccc(C(=O)Nc2nnc(COC)s2)cc1 | >57 | 1% | 0.77*
CC(C)=CCC/C(C)=C/CO/N=C1/C[C@@H](O)[C@@H](O)[C@@H]2[C@@H]3C(=O)N(Cc4ccc5c(c4)OCO5)C(=O)[C@H]3CC[C@H]12 | · | 0%[11.4 µM] | ·
OC[C@H]1NC[C@@H](O)[C@@H](O)[C@H]1O | · | 0% | ·
CSc1nc2sc3c(c2c2nnnn12)CCCC3 | >26 | 0%[25.5 µM] | ·
COc1ccc(C(=O)COC(=O)c2ccco2)cc1 | 3.1* | 6.3µM* | >77
CCc1c(C(=O)Nc2nnc(C3CC3)s2)csc1C | >57 | 4% | 1.5*
Cc1cc(NC(=O)c2ccccc2F)n(-c2nc3ccccc3[nH]2)n1 | >57 | -1% | >77
O=C(c1cccc(F)c1)N1CCC[C@@]2(CCN(c3ncccn3)C2)C1 | · | 0%[11.4 µM] | ·
COc1ccccc1CCn1c(=O)c(-c2ccc(Cl)cc2)nc2cncnc21 | · | 2%[11.4 µM] | ·
CCCc1ccc(-c2ccc(C(=O)O)cc2)nc1 | · | 16µM* | ·
Cc1ccc2c(CC(=O)Nc3sccc3C(N)=O)coc2c1 | · | -18% | >77
O=C(CSc1nnnn1-c1cccc2c1CCCC2)N1CCOCC1 | 11* | -1% | ·
O=C(c1[nH]o[n+](=O)c1C(=O)c1csc2ccccc12)c1csc2ccccc12 | · | 3%[11.4 µM] | ·
CC(=O)Nc1nc(COc2ccccc2)cs1 | · | -17% | >77
COc1ccc(C2=Nn3c(nnc3-c3ccccn3)SC2)cc1OC | >26 | 0%[25.5 µM] | ·
CCOC(=O)CCN1C(=O)[C@H]2[C@H]3[C@H](O)[C@H](O)C/C(=N/OC/C=C(\C)CCC=C(C)C)[C@@H]3CC[C@@H]2C1=O | · | 0%[11.4 µM] | ·
Cc1c(NC(=O)c2cc(-n3cnnc3)ccc2Cl)cccc1-c1nc2ccccc2o1 | 5.7* | 7.9µM* | >77
CC(=O)Oc1ccc(/C=C\C(=O)C[C@@H]2O[C@@H](Oc3cc(OC(C)=O)c4c(c3)O[C@@H](c3ccc(OC(C)=O)cc3)CC4=O)[C@H](OC(C)=O)[C@H](OC(C)=O)[C@@H]2OC(C)=O)cc1 | · | 4%[11.4 µM] | ·
O=C(OCC(=O)N1CCc2ccccc21)c1ccccc1 | · | 20µM* | >77
O=C(CN1CCCC1)Nc1ccc(NC(=O)Nc2ccccc2Cl)cc1 | >57 | -27% | 13*
COC(=O)C1C(=O)c2c([nH]c(C(=O)OC3CCCC3C)c2C)CC1C (stereo not drawn) | · | 10µM* | ·
CCN1C(=S)SC(=O)C1=C1C=C(C)N(Cc2ccco2)C(C)=C1 | · | 10µM* | ?
COc1ccc(-c2nc3cnc(N4CCN(C)CC4)nc3n(CCC#N)c2=O)cc1 | · | 1%[11.4 µM] | ·
O=C(c1ccco1)[C@@H]1[C@@H]2C(=O)N(c3ccc(Br)cc3)C(=O)[C@@H]2C2c3ccccc3C=CN21 (stereo partly drawn) | 7.2* | -12% | >77
SMILES | PK Bst | FLuc inh | GBA activity
O=C(Nc1nsc(-c2ccccc2)n1)c1cccs1 | 7.8* | 5µM* | i
O=C(c1ccncc1)N1CCC2(CC1)CN(c1ccccc1)C2 | · | -1%[11.4 µM] | ·
COC(=O)c1sccc1NC(=O)c1cc(C)on1 | >57 | 3% | >77
O=c1c(-c2cc(F)cc(F)c2)nc2cncnc2n1Cc1ccccc1 | · | 0%[11.4 µM] | ·
O=C(CC(=O)Nc1ccccn1)Nc1ccccn1 | >57 | -2% | >77
CN1CCc2cc3c(cc2[C@@H]1[C@@H]1C(=O)Oc2c1ccc1c2OCO1)OCO3 | · | 2% | ·
Clc1ccc(Cn2ncc3c(NCc4ccco4)ncnc32)c(Cl)c1 | >57 | 1% | i
O=C(Nc1ccc2nc(-c3ccccc3)oc2c1)c1ccco1 | ? | -24% | >77
NCCC(=O)O | · | -1% | ·
O=C(Nn1cnnc1)c1cc(-c2ccccn2)nc2ccccc12 | · | -26% | >77
CCc1ccc(NC(=O)C2CCN(S(C)(=O)=O)CC2)cc1 | >57 | 1% | ?
CC(C)CNC(=O)NC1C(NC(=O)NCC(C)C)N(C)C(=O)N1C (stereo not drawn) | 10* | 5µM* | >77
CCCn1c(C)cc(C(=O)COC(=O)c2ccc(Cl)c(S(=O)(=O)N3CCCC3)c2)c1C | ? | 13µM* | >77
CN(Cc1ccco1)c1cc(-c2ccc3c(c2)OCO3)ncn1 | · | -4%[2.29 µM] | ·
COCC(=O)Nc1ccc(-c2cn3cccnc3n2)cc1 | · | -17% | >77
O=C(c1cccc(F)c1)N1CCC2(CC1)CN(c1ccccn1)C2 | · | -2%[11.4 µM] | ·
